# Experimental data from PubChem BioAssay AID624483 (NMMLSC, 2012).
# In all, about 360,000 compounds went through this assay and about 11,000 (3.1%) were called active. About 2% were inconclusive and are not listed. Cut-off read from the data, not from the text of the source: active = fluorescence intensity above about 16000; inconclusive = no clear call, values can overlap the other calls; inactive = below that. The sample as a whole holds a higher share of actives than the screen did.
# Experiment: compound fluorescence in toxin protease inhibitor counterscreen, primary screen, artefact control for toxin protease inhibitor project, biochemical, multiplex microsphere, HTS (AID 624483)
# Conditions: compound autofluorescence counterscreen, microsphere flow cytometry; active compounds read high
row,SMILES,fluorescence intensity
1,O=C(NCc1ccccc1)C1c2ccccc2OCC(=O)N1CCCN1CCOCC1 (stereo not drawn),4950 (inactive)
2,COc1ccc(CC(N)c2csc(NC(=O)Nc3ccc(C(C)C)cc3)n2)cc1 (stereo not drawn),3480 (inactive)
3,O=C(O)C(c1cccs1)C1(O)CCCCC1 (stereo not drawn),3860 (inactive)
4,COc1ccc(C(=O)CN(C(=O)c2ccc(Cl)cc2)N2C(=O)c3ccccc3C2=O)cc1,17500 (active)
5,O=C(COc1ccc2c3c(c(=O)oc2c1)CCC3)NC1CCCCC1,9280 (inactive)
6,CCCCOc1ccc(NC(=O)CSCC(=O)OCC)cc1,21000 (active)
7,Cc1cc(C)n2c(Nc3c(C)cccc3C)c(CCc3ccccc3)nc2n1,5430 (inactive)
8,CC(=O)Nc1ccc(S(=O)(=O)N2CCN(CCCOc3cc(C)ccc3C)CC2)cc1,11400 (inactive)
9,Cc1ccc(CCNC(=O)C2CCN(S(=O)(=O)N3CCCC3)CC2)cc1,9470 (inactive)
10,CCOC(=O)c1cnc(COc2ccccc2Cl)[nH]c1=O,5960 (inactive)
11,CCOCC(=O)NCc1ccc2c(c1)cc(C)n2C,4110 (inactive)
12,COc1ccc(-c2nnc(-c3ccc4ccccc4c3)o2)cc1,3860 (inactive)
13,CC1(C(=O)Nc2cccc3cccnc23)CCN1C(=O)CCC1CCCC1 (stereo not drawn),3540 (inactive)
14,CC1=C(C(=O)N2CCOCC2)CC(CC(=O)NCC2CCCCC2)C(=O)N1Cc1ccc(F)cc1 (stereo not drawn),3780 (inactive)
15,CCNC(=O)C1CCCN(C(=O)c2cc(F)ccc2C)CC1 (stereo not drawn),3900 (inactive)
16,CCSc1ccccc1C(=O)NCc1ccc(OC)cc1,24300 (active)
17,NS(=O)(=O)c1ccc(NC2=CC(c3ccc(F)cc3)N(c3ccc(S(N)(=O)=O)cc3)C2=O)cc1 (stereo not drawn),4340 (inactive)
18,CCN(CC)S(=O)(=O)c1cc(C(=O)Nc2ccccn2)ccc1C,24700 (active)
19,O=C(C=CC(=O)Nc1ccc(F)cc1F)Nc1ccc(F)cc1F,6040 (inactive)
20,CCCCc1c(-c2ccc(Cl)cc2)ncn1CCc1ccccc1OC,6340 (inactive)
21,COc1ccc(-n2c(C)cc(C(=O)CSc3nnc(-c4cccs4)o3)c2C)cc1,18900 (active)

row,SMILES,fluorescence intensity
1,CCOc1ccc(OCC)c(NC(=O)CCS(=O)(=O)c2ccc(C)cc2)c1,3840 (inactive)
2,Cc1cc(C)c(NC(=S)N2CCCC2C(=O)O)c(C)c1 (stereo not drawn),2490 (inactive)
3,CCOc1ccc(NC(=O)CCS(=O)(=O)c2ccc3c(c2)CCCN3C(=O)CC)cc1,10500 (inactive)
4,Cc1noc(C)c1C(=O)NCC1COc2ccccc2O1 (stereo not drawn),6410 (inactive)
5,CC(OC(=O)c1ccc(NS(=O)(=O)c2ccc3[nH]c(=O)[nH]c3c2)cc1)C(=O)Nc1cccc(Cl)c1Cl (stereo not drawn),3440 (inactive)
6,Brc1ccc(C2=CC(c3ccco3)n3ncnc3N2)cc1 (stereo not drawn),9350 (inactive)
7,COc1ccc(C)cc1S(=O)(=O)N(CC(=O)Nc1cccc([N+](=O)[O-])c1)c1ccc(C)cc1,2390 (inactive)
8,COCCNC(=O)C(c1ccc(C)cc1)N(C(=O)CCC(=O)Nc1ccccn1)c1cccc(C)c1 (stereo not drawn),4510 (inactive)
9,COC(=O)c1sc(NC(=O)c2csc3c2CCCC3)nc1C,19100 (active)
10,COCCNC(=O)C1CCCN(Cc2ccccc2Cl)CC1 (stereo not drawn),3660 (inactive)
11,CCCS(=O)(=O)Nc1c(C(=O)O)[nH]c2ccccc12,10100 (inactive)
12,O=C(COc1ccc(Cl)cc1Cl)N/N=C/c1ccccn1,5790 (inactive)
13,Cc1nn(-c2ccccc2)c(Cl)c1C(=O)Nc1ccccc1,20900 (active)
14,COc1ccc(-c2cc3nc(NCCOc4ccccc4)ccn3n2)cc1,4480 (inactive)
15,O=C(CNC(=O)c1ccccc1F)c1ccc(Br)cc1,4100 (inactive)
16,NC(=O)COc1ccc2c3c(c(=O)oc2c1)CCCCC3,24300 (active)
17,CCOC(=O)C1=C(CN2CCc3ccccc32)NC(=O)NC1c1ccc(Cl)cc1 (stereo not drawn),23500 (active)
18,CCc1nc2ccc(C(=O)N3CCC(O)(Cc4ccccc4)CC3)cn2c1N(C)C(=O)Cc1ccccc1,3520 (inactive)
19,CCCCC(O)C1=C[N+](=O)CC=C1 (stereo not drawn),4270 (inactive)
20,Cc1cc(Cl)ccc1NNC(=O)c1snnc1C,3890 (inactive)
21,O=C(COc1ccc2c(C(F)(F)F)cc(=O)oc2c1)Nc1ccc2c(c1)OCCO2,23100 (active)

row,SMILES,fluorescence intensity
1,CCOc1cc2[nH]c(=S)n(Cc3ccc(C(=O)NCCOC)cc3)c(=O)c2cc1OCC,20100 (active)
2,Cc1[nH]c(C)c(S(=O)(=O)N2CCN(c3cccc(C(F)(F)F)c3)CC2)c1C(=O)N1CCCCC1,5140 (inactive)
3,COc1ccc(OCC(=O)NCCc2ccc(S(N)(=O)=O)cc2)cc1,19600 (active)
4,CC(OC(=O)c1ccccc1OCc1ccc(Cl)cc1)C(N)=O (stereo not drawn),4810 (inactive)
5,O=C(NC(c1ccccc1)c1ccccc1)N1CCN(CCO)CC1,20400 (active)
6,CCOc1cnc(-c2c(-c3ccccc3Cl)noc2C)o1,2480 (inactive)
7,Cc1ccccc1OCC(=O)NNC(=O)c1ccc(-n2cncn2)c([N+](=O)[O-])c1,5300 (inactive)
8,COC(=O)c1nc(NC(=O)c2ccc(Cl)cc2)n[nH]1,12500 (inactive)
9,CC(=O)Nc1cc(-c2cccc(CO)c2)cn2c(-c3cccc(C(F)(F)F)c3)cnc12,3820 (inactive)
10,Fc1cccc(Cc2c(-c3ccc(Cl)cc3)nc3ccc(Cl)cn23)c1,8180 (inactive)
11,Cc1cc(C)n2c(NCc3ccccc3)c(CC(C)C)nc2n1,6800 (inactive)
12,CC1(C)OC(=O)C2=C(C[C@@H](C3CCCC3)O[C@@H]2c2ccc(Cl)cc2)O1,6120 (inactive)
13,CCc1ccc(Nc2n[n+](-c3ccccc3)c(-c3cccc(Cl)c3Cl)s2)cc1,4300 (inactive)
14,COc1ccc(CCn2c(O)c(C=NC3CC3)c(=O)[nH]c2=O)cc1OC,3180 (inactive)
15,Nc1nc2c(Br)ccc(Br)c2cc1C(=O)NCCc1ccccc1,6050 (inactive)
16,COc1ccc(CNC(=O)C2CC(c3ccc(C(F)(F)F)cc3)=NO2)cc1 (stereo not drawn),4040 (inactive)
17,Nc1nc(SC23CC4CC(CC(C4)C2)C3)ns1,3930 (inactive)
18,COc1ccccc1-n1cnc2cc(NS(=O)(=O)c3ccccc3)ccc21,3550 (inactive)
19,Cc1nc2c(OCc3cccc(Cl)c3)cccn2c1N(C)CC1CC1,3860 (inactive)
20,CC1(C)Cc2ccccc2-c2[nH]c(=S)[nH]c(=O)c21,4400 (inactive)
21,Cc1ccc(S(=O)(=O)/N=S(\C)C(C)C)cc1 (stereo not drawn),2730 (inactive)
